Results as given in publication PMC4336329 (PLoS ONE, 2015).
The campaign covered roughly 310,000 compounds. About 14,000 (4.5%) showed an effect of 50% or more. Effects have a minus sign here. This excerpt belongs to a sample that is enriched for strong results.

The compounds below were run against human ether-à-go-go-related gene (hERG) potassium channel (human, UniProt Q12809) (assay: primary screen, population patch clamp on CHO cells stably expressing hERG; higher = less effect of the substance).
Sequence of human ether-à-go-go-related gene (hERG) potassium channel (Q12809 whole entry, looked up): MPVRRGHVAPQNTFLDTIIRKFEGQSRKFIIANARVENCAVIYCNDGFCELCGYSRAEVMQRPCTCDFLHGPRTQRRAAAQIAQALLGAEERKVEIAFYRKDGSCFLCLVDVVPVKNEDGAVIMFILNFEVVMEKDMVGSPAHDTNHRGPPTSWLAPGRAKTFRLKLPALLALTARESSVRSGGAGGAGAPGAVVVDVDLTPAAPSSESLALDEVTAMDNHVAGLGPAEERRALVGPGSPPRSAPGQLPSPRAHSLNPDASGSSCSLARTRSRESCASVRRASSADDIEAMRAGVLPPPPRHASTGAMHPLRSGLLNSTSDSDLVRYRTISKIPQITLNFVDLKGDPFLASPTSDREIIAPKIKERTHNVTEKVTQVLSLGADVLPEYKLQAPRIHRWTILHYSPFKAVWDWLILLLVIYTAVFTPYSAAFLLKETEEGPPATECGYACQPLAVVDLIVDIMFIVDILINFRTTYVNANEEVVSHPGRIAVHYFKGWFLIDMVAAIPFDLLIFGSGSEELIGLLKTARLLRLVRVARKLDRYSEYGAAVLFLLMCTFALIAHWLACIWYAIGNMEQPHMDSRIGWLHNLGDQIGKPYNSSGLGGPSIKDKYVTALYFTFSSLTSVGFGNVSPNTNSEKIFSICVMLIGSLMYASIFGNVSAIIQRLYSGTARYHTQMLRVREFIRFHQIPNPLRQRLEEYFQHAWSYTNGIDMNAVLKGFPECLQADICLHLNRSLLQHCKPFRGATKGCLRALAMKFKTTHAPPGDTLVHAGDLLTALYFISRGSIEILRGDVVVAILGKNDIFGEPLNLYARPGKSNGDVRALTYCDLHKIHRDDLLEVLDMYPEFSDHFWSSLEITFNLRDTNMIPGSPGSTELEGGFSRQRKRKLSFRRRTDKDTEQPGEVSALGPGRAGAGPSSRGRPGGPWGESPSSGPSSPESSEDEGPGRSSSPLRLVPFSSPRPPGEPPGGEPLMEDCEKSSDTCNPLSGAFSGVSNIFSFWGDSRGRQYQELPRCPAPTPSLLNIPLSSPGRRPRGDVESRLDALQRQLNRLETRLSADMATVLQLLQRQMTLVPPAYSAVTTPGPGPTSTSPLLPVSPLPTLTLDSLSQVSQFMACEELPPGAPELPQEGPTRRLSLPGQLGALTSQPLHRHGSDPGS
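Note: peak tail current of the secondary pulse compared with the same well before compound.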

| SMILES | hERG current change (%, negative = inhibition) at 10uM [%] |
| --- | --- |
| COc1cc(CN2CCC(C(=O)N3CCN(c4ccccc4F)CC3)CC2)cc(OC)c1O.O=C(O)C(=O)O | -3.74 |
| Cc1ccc(C(=O)Nc2ncc(Cc3ccc(F)cc3)s2)o1 | -2.85 |
| COc1cccc(C2CNC3(CCCC(C)C3)c3[nH]c4ccccc4c32)c1OC.Cl (stereo not shown) | -23.6 |
| N#C/C(=N\Nc1cccc(C(F)(F)F)c1)C(=O)c1ccsc1 | 11.3 |
| O=C(Nc1ccc(Oc2ccccc2)cc1)C1CCN(c2c3c(nc4ncnn24)CCC3)CC1 | -55.6 |
| Cc1cccc(-n2ncc3c(N4CC(C)CC(C)C4)ncnc32)c1 (stereo not shown) | 8 |
| CN(C)C(C)(C)C#CC(O)(c1ccccc1)c1ccccc1 | -26.6 |
| CCOc1ccc(NC(=O)C(=O)NCCN2CCN(C(=O)c3ccc(C)cc3)CC2)cc1 | -75.2 |
| COCCn1c(SCC#N)nnc1-c1ccc2c(c1)OCO2 | -24.2 |
| O=C(Nc1ccc2c(c1)OCO2)c1cc(-c2ccc(O)cc2)on1 | 22.4 |
| COc1ccc2occ(C(=O)c3coc4ccc(O)c(CN(C)C)c34)c2c1.Cl | -72.1 |
| Cc1ccc2c(C)c(C(=O)Nc3ccc(S(N)(=O)=O)cc3)oc2c1C | 31.2 |
| O=C(C1COc2ccccc2O1)N1CCN(c2nc3ccccc3s2)CC1 (stereo not shown) | -27.9 |
| COc1cccc(CC(=O)OCC(=O)N2CCN(c3ccc(F)cc3)CC2)c1 | -60.6 |
| COc1ccccc1NC(=O)CCN1C(=O)C2CC=C(Cl)CC2C1=O (stereo not shown) | -2.46 |
| COc1ccc(-n2ccc3ccccc32)cc1 | 13 |
| CCOc1ccc(NC(=O)C(=O)NCCN2CCN(S(=O)(=O)c3ccc(C)cc3)CC2)cc1 | 8.62 |
| CCCCc1nc(N2CCN(C(=O)c3ccco3)CC2)c(C#N)c2c1CCCC2 | -5.71 |
| O=C(Cn1ncc2c3ccccc3n(Cc3ccc(F)cc3)c2c1=O)N1CCC2(CC1)OCCO2 | -67.2 |
| CCO[C@@H]1OC(C(=O)O)=C[C@H](c2coc3ccccc3c2=O)[C@H]1CCCO | 18.9 |
| O=C(CSc1ncccn1)NNC(=O)c1ccccc1 | -4.48 |
| CCN1CCN(c2cc(C)c3cc(NC(=S)NCCN(C)C)ccc3n2)CC1 | 3.21 |

| SMILES | hERG current change (%, negative = inhibition) at 10uM [%] |
| --- | --- |
| OCCC1CN(Cc2cccn2-c2cccnc2)CCN1Cc1ccc(F)cc1 (stereo not shown) | -56.9 |
| COc1ccccc1-n1cnc2cc(NCc3ccco3)ccc21 | -20.7 |
| O=C(CCC(=O)Nc1ccccc1)N/N=C/c1ccc2c(c1)OCO2 | 28.7 |
| Cc1ccc(CN2CCN(CCCn3cccn3)CC2CCO)cc1 (stereo not shown) | -66.9 |
| Cc1cnc(NC(=O)C(C)N2CCN(C)CC2)s1.O=C(O)C(=O)O (stereo not shown) | 20.7 |
| CS(=O)(=O)N1CCN(C/C=C/c2ccccc2)CC1 | 7.98 |
| COc1ccc2[nH]c3c(NCCCN4CCCC4=O)ncnc3c2c1 | -14.6 |
| c1cncc(C2CCCCN2)c1 (stereo not shown) | -6.38 |
| CCOc1cccc(CNc2ccc(O)cc2)c1OCc1ccc(Cl)cc1 | 10.3 |
| COc1cc(/C=C(\C#N)c2ccccn2)ccc1OCC(=O)Nc1cccc(C(F)(F)F)c1.Cl | 0.582 |
| Cn1nc(-c2ccc(Cl)cc2)c2cc(C(=O)NCCCN3CCOCC3)sc21 | -13.1 |
| Cc1cc(NC(=O)CSc2nnc(-c3ccncc3)n2Cc2ccccc2)n(-c2ccccc2)n1 | -58.8 |
| COc1ccc(NC(=O)c2cc(-c3ccccn3)nc3ccccc23)cc1S(=O)(=O)N(C)C | -16.6 |
| COc1cc(CN2CCN(C(C)C)C(CCO)C2)ccc1OCc1ccccc1 (stereo not shown) | -55.2 |
| Cc1ccc(S(=O)(=O)N2CCN(c3ncnc4c3cnn4-c3ccccc3)CC2)cc1 | 14.3 |
| Cc1ccc(N/C=C/C(=O)c2ccco2)c(O)c1 | 8.63 |
| O=C(CCNC(=O)C1CCN(S(=O)(=O)c2ccccc2)CC1)Nc1cccc(C(F)(F)F)c1 | -45.1 |
| CC1CCCN(C(=O)CSc2nnc3ccccn23)C1 (stereo not shown) | 4.63 |
| COCc1nnc(SCC(=O)NCc2ccccc2)n1-c1ccccc1 | -3.33 |
| CCOC(=O)N1CCN(C(=O)Nc2ccc(Cl)cc2)CC1 | -11.4 |
| Cc1ccc([N+](=O)[O-])cc1S(=O)(=O)N1CCCC1 | 7.21 |
| O=c1[nH]c2ccccc2c(O)c1-[n+]1ccccc1.[Cl-] | 22.5 |

| SMILES | hERG current change (%, negative = inhibition) at 10uM [%] |
| --- | --- |
| Cc1ccc(Cl)c(OCC(=O)Nc2ccccc2N2CCCCC2)c1 | 5.15 |
| COc1ccc(/C=N/n2cnc3c([nH]c4ccc(Br)cc43)c2=O)cc1CN1CCOCC1 | -8.88 |
| COc1cccc(CNCCO)c1OCc1ccc(Cl)cc1.Cl | -18 |
| COc1ccc(CCn2c(-c3ccc(OC)cc3)nc3c(c(=O)c4ccccc4n3C)c2=O)cc1 | 11.4 |
| O=C(NCCCn1ccnc1)c1cn(-c2ccccc2)nc1-c1ccccc1 | -47.1 |
| CCOC(=O)/C=C/c1cnn(-c2ccccc2)c1 | 3 |
| O=C(O)CN1CCN(c2ncc(C(F)(F)F)cc2Cl)CC1 | 11.6 |
| CCCOc1ccc2oc(=O)c3c(c2c1)CCCN3C(=O)CN1CCCC(C(=O)OCC)C1 (stereo not shown) | -65.5 |
| Cc1ccc(S(=O)(=O)Cn2nnnc2C(c2ccc(F)cc2)N2CCC(C(N)=O)CC2)cc1 (stereo not shown) | -44.1 |
| Cn1cnc2cc(NCc3ccc(Cl)cc3)ccc21 | -18.3 |
| Cc1cc(NC(=O)CSc2nnc(C3CC3)n2Cc2ccccc2)no1 | -8.63 |
| CCOC(=O)c1cc2nc(-c3ccccc3)cc(C)n2n1 | 5.61 |
| Cc1cccc(N=c2oc3cc(O)ccc3cc2C(N)=O)c1 | -17.3 |
| O=C(c1cc(COc2ccc(F)cc2Cl)on1)N1CCC(OCc2cccnc2)CC1 | -75.8 |
| CCN(CC(=O)NCc1ccc(Cl)cc1)C(=O)c1ccc2cc(OC)ccc2c1 | 3.72 |
| COc1cc(-c2nc(CN3CCCCC3CCNC(C)=O)c(C)o2)ccc1F (stereo not shown) | -66.6 |
| CCCCOc1ccc(C(=O)NCC(=O)OC2CCOC2=O)cc1 (stereo not shown) | 4.84 |
| Cc1ccc(Cn2c(SCC(=O)N/N=C/c3ccc(C)o3)nc3ccccc32)cc1 | -61.1 |
| Cc1ccc(-c2csc(NC(=O)C3CC(=O)N(Cc4ccco4)C3)n2)cc1 (stereo not shown) | -25.5 |
| CCCNC(=O)c1cccc(S(=O)(=O)N2CC3(C)CC2CC(C)(C)C3)c1 (stereo not shown) | -57.6 |
| CCN1CCN(c2cc(C)c3cc(NC(=S)N4CCN(c5ccccc5)CC4)ccc3n2)CC1 | -0.088 |
| CCC1=Nc2cc(C(=O)NCCN3CCOCC3)ccc2Sc2ccc(C)cc21 | -82.3 |

| SMILES | hERG current change (%, negative = inhibition) at 10uM [%] |
| --- | --- |
| CC(C)(C)NCc1ccccc1OCc1cccs1.Cl | 6.17 |
| CCCCC1CC1C(=O)Nc1ncc2c(n1)CC(C)(C)CC2=O (stereo not shown) | -57.5 |
| O=C(NCc1ccccc1)C1CCCN(S(=O)(=O)c2ccc(-n3cnnn3)cc2)C1 (stereo not shown) | 2.94 |
| COc1ccc(C)cc1S(=O)(=O)N(CC(=O)N1CCCC1)c1ccccc1 | -37.9 |
| CCOC(=O)c1cc2c(s1)-c1c(C)cccc1OC2 | 7.36 |
| CCOC(=O)C1=C(COC(=O)c2cccnc2Cl)NC(=O)NC1C (stereo not shown) | 6.19 |
| Clc1cccc(CN2CCC(Cc3ccccc3)CC2)c1 | -27.9 |
| CC(C)Oc1ccc(C(CC(=O)O)NC(=O)c2cccs2)cc1 (stereo not shown) | -2.74 |
| Cc1ccc(NS(=O)(=O)c2ccc3c(c2)c(=O)n(C)c(=O)n3C)cc1F | -15.5 |
| Cc1ccc(S(=O)(=O)NCC(c2cccnc2)N2CCN(Cc3ccccc3)CC2)cc1 (stereo not shown) | -73.1 |
| CCOC(=O)C1CCN(CCC(=O)Nc2ccc(Br)c(C)c2)CC1 | -62.8 |
| O=S(=O)(c1ccccc1)c1nc(-c2ccccc2)oc1NCc1cccnc1 | 8.28 |
| COC(=O)c1nn(-c2ccc(OC)cc2)c(=O)cc1O | 16.9 |
| COc1ccc(NC(=O)c2ccc(OC)cc2)cc1 | -30 |
| O=[N+]([O-])c1cc(S(=O)(=O)Nc2cccc(C(F)(F)F)c2)ccc1-n1nnc2ccccc21 | 0.81 |
| CC(c1ccco1)N(C(=O)COc1ccc(Cl)cc1)c1ccccn1 (stereo not shown) | -12.7 |
| COc1ccc(OC)c2[nH]c(=O)c(CCNC(=O)c3ccc4c(c3)OCO4)cc12 | -10.2 |
| COc1ccc(-c2noc(CN3CCCCC3c3nccn3C)n2)cc1 (stereo not shown) | -6.83 |
| CCN(CC)S(=O)(=O)c1cc(C)ccc1SC | 12.1 |
| O=C(C[n+]1ccccc1)N1CCCc2ccccc21.[Cl-] | 18.3 |
| COc1ccc(CCNC(=O)c2c(N)n(CCN3CCOCC3)c3nc4ccccc4nc23)cc1 | -0.58 |
| CC(C(=O)NCCc1ccccc1)N1c2cccc3cccc(c23)S1(=O)=O (stereo not shown) | -21.2 |
